Screens deposited in PubChem by National Center for Advancing Translational Sciences (NCATS).
Lassa entry inh = qHTS for Inhibitors of binding or entry into cells for Lassa Virus; Potency, µM (titrated, usually from 37.9 µM), for inactives: top-dose activity change, negative = inhibition, usual class: inhibitors; Lassa virus pseudotype entry inhibition, cell reporter; hit rate 1.2% among 300,000; calls by dose curve; tested in HEK293 cells; further: nearly all actives have a fitted effect of over 50% in size
FMDV antiviral = High Throughput Screening for Foot and Mouth Disease Virus Antivirals; FMDV antiviral cell-based qHTS; Potency, µM (highest dose often 57.9 µM), for the others: at the highest dose activity change, negative = inhibition, hits mostly inhibitors; hit rate 1.2% among 410,000; calls by dose curve; tested in HEK293T cells; further: read-out not given here; nearly all actives have a fitted effect of over 45% in size
Vaccinia mCherry = qHTS for Stage-Specific Inhibitors of Vaccinia Orthopoxvirus: mCherry Reporter Primary qHTS; AID 720579, 2013; Potency, µM (titrated, usually from 36.5 µM), for inactives: top-dose activity change, negative = inhibition, hits mostly inhibitors; Vaccinia virus mCherry reporter infection, fluorescence; hit rate 0.63% among 310,000; calls by dose curve; tested in A549 cells; further: nearly all actives have a fitted effect of over 35% in size
VACV Venus inh = qHTS for Stage-Specific Inhibitors of Vaccinia Orthopoxvirus: Venus Reporter Primary qHTS. Vaccinia virus Venus reporter expression, fluorescence. Potency, µM (highest dose often 36.5 µM), for inactives: at the top dose activity change, negative = inhibition, hits mostly inhibitors. hit rate 0.46% among 330,000; calls by dose curve; tested in A549 cells; further: nearly all actives have a fitted effect of over 30% in size
MARV entry inh = qHTS for inhibitors of binding or entry into cells for Marburg Virus; Marburg virus pseudotyped entry inhibition, cell reporter; Potency, µM (top dose mostly 37.8 µM), for the others: at the highest dose activity change, negative = inhibition, actives largely listed as inhibitors; AID 540276, 2011; hit rate 1.8% among 300,000; calls by dose curve; tested in HEK293 cells
* = called active by the depositor; i = inactive; ? = inconclusive; / = not tested or not shown; ! = not active in a repeat; [ ] = dose if it differs, or a comment. Hits are enriched below; roughly 3.2% of the tested compounds scored in any of these assays. On the % scale 0 is the no-effect control and ±100 the full control effect; potency means the concentration at half of the fitted maximal effect.

SMILES | Lassa entry inh | FMDV antiviral | Vaccinia mCherry | VACV Venus inh | MARV entry inh
Cn1c(=O)c2c(nc(CN3CCN(Cc4ccccc4)CC3)n2CCN2CCOCC2)n(C)c1=O | -2.1% | -1.7% | / | / | -3.5%
Cc1ccc(NC(=O)c2c(C)oc3ccc(O)c(CN4CCCCCC4)c23)c(C)c1 | ? | 0.0% | -13.5%[7.34 µM] | -14.3%[7.34 µM] | 3.55µM*
Cc1ccc(NC(=O)c2c(C)oc3ccc(O)c(CN4CCN(Cc5ccccc5)CC4)c23)cc1 | ? | -19.1% | -17.7% | 0.3% | 10µM*
O=C1Cc2cc(NS(=O)(=O)c3ccc(Cl)cc3)cc3c2N1CCC3 | -1.6% | 10.6% | -0.3% | -10.3% | -0.3%
COC1=C(N)C(=O)c2nc(C)ccc2C1=O | -21.0% | 10µM* | i | 3.6% | ?
O=[N+]([O-])/C=C/c1ccc2c(c1)OCO2 | 3.26µM* | / | / | / | ?
CCOC(=O)c1ccc(NC(=O)CC2Nc3ccccc3NC2=O)cc1 (stereo not given) | -12.7%[46.1 µM] | 1.6% | -4.4% | -6.0% | ?
Oc1ccc(CNc2ccccc2F)c2cccnc12 | ? | -20.9% | 10µM* | 10µM* | ?
CNCC[C@H](Oc1cccc2ccccc12)c1cccs1 | / | -17.5% | -2.3% | -24.1% | /
O=C(NNC(=O)C1CC(c2cccs2)=NO1)NC1CCCCC1 (stereo not given) | 11.2% | 8.4% | -9.2% | -6.0% | -3.4%[46.1 µM]
Clc1ccccc1-c1nc(-c2ccccc2)n[nH]1 | ? | 27.4% | / | / | 7.5%
O=C1/C(=N\S(=O)(=O)c2cccs2)C([n+]2cccc(Cc3ccccc3)c2)=C([O-])c2ccccc21 | ? | ? | ? | -27.3% | 2.82µM*
Cn1c(N)c(C(C[N+](=O)[O-])c2c(F)cccc2Cl)c(=O)n(C)c1=O (stereo not given) | -29.4%[46.1 µM] | -14.0% | -15.3% | ? | -12.0%[46.1 µM]
O=C(CCC(=O)N1CCN(c2ccccc2F)CC1)N1CCN(c2ccc(F)cc2)CC1 | ? | 22.4µM* | -12.6% | -18.1% | -2.2%
Cc1nc2c(-c3ccc(Cl)cc3)c(C)[nH]n2c(=O)c1Cc1ccccc1 | ? | -29.4% | 6.31µM* | ? | 3.98µM*
CC1=NN(CCc2ccccn2)C(=O)CC1 | -7.1% | 2.5% | -13.8% | -1.9% | ?
Cc1cc(C)n(C[C@@H]2CC(=O)N(c3ccc(F)c(Cl)c3)C2=O)n1 | / | / | / | / | 3.2%
CCCOc1ccc(C2NC(=S)NC(C)=C2C(=O)c2ccccc2)cc1OC (stereo not given) | -4.2% | -2.6% | / | / | 14.6µM*
c1ccc2c(NC3CC3)nc(-c3ccoc3)nc2c1 | / | -16.6% | / | / | /
Cc1ccc(Nc2nc(N/N=C/c3c[nH]c4ccccc34)nc(N3CCOCC3)n2)cc1 | 14.6µM* | ? | ? | ? | 0.206µM*
c1ccc2c(c1)nc(N1CCOCC1)c1ccccc12 | -29.8%[46.1 µM] | 5.1% | i | -11.6% | -19.5%[46.1 µM]
CN(C)c1ccc(N/C=C/C(=O)c2ccccc2)cc1 | 6.51µM* | 10µM* | / | / | ?
CC(N)C(=O)NC1C2C(=C(O)CC(O)C2O)C(=O)OC1(C)C(Cl)Cl (stereo not given) | 0.501µM* | ? | ? | 1µM* | 0.316µM*
COc1ccc(Nc2nc(N3CCCC3)c3ccccc3n2)cc1 | ? | ? | 8.91µM* | 10µM* | 1.58µM*
CS(=O)(=O)N1CCN(c2ccc(NC(=O)c3ccc([N+](=O)[O-])o3)cc2)CC1 | 6.7% | 45.2% | / | / | 4.4%
SMILES | Lassa entry inh | FMDV antiviral | Vaccinia mCherry | VACV Venus inh | MARV entry inh
C=C1C(=O)[C@]23C[C@H]1CC[C@H]2[C@]1(C)[C@@H](OC(C)=O)CC[C@@](C)(C(=O)O)[C@H]1C[C@@H]3O | / | 0.0% | 5.01µM* | ? | /
Cc1cc(C(=O)CCl)c(C)n1-c1c(C)n(C)n(-c2ccccc2)c1=O | ? | 28.2µM* | ? | ? | ?
O=C1N=C(N2CCCC2)S/C1=C\C=C\c1ccccc1 | / | -13.5% | / | / | /
NCCS | -5.7% | 1.7% | -14.8% | -11.2% | 11.2µM*!
COc1ccc(CN(C)C[C@H]2OCCCC[C@@H](C)Oc3ccc(NS(C)(=O)=O)cc3C(=O)N([C@H](C)CO)C[C@@H]2C)cc1 | / | -10.2% | i | -14.6% | /
CCCCC1CCC(C(=O)N(CCC(C)C)c2c(N)n(CCCC)c(=O)[nH]c2=O)CC1 (stereo not given) | / | -20.3% | 15.8µM* | 11.2µM* | /
Cn1cnc([N+](=O)[O-])c1NCc1ccccc1 | / | 1.4% | / | / | /
COc1ccc(OC)c(C2CC(=O)c3c([nH]c(C(=O)OCc4ccc(C)cc4)c3C)C2)c1 (stereo not given) | -10.5%[46.1 µM] | 0.0% | -5.5%[7.34 µM] | -25.8%[7.34 µM] | ?
COC(=O)c1cc(S(=O)(=O)C(C)C)c(S(C)=O)s1 (stereo not given) | -2.1%[46.1 µM] | -17.5% | 10µM* | ? | 11.2µM*
CCOc1cc(CNc2ccc3c(c2)OCCO3)cc(Br)c1OC | ? | 25.1µM* | ? | ? | ?
CCOC(=O)COc1ccc(/C=C/[N+](=O)[O-])c(OCC(=O)OCC)c1 | 20.6µM* | 14.1µM* | / | / | 5.17µM*
COc1cccc(/C=N/NC(=O)C(=O)N/N=C/c2cccc(OC)c2O)c1O | ? | 3.7% | -6.9% | 1.6% | ?
Cc1cc(/C=N/Nc2ncnc(N)c2[N+](=O)[O-])c(C)n1-c1ccccc1 | 1.12µM* | 3.55µM* | ? | -7.3% | ?
COc1ccc(Cc2c(-c3ccc(C)cc3)nc3cc(C)c(Br)c(C)n23)c(C)c1 | / | 0.4% | 5.1% | -5.5% | /
Cc1cc(/C=C/c2ccc3cc(N(C)C)ccc3[n+]2C)c(C)n1-c1ccccc1 | / | 14.1µM* | 109.5% | i | /
O=C(Nc1cccc(Cl)c1)Nc1cccc(Cl)c1 | -21.9% | -0.7% | ? | ? | ?
N#Cc1ccc(C(=O)CSc2n[nH]c(=O)n2Cc2ccco2)cc1 | -20.2% | -14.7% | i | -5.7% | -9.1%
COc1ccc(COCC(O)CN2CCC(CN3C(=O)c4cccc5cccc(c45)C3=O)CC2)cc1OC (stereo not given) | ? | ? | -27.6% | ? | 9.2µM*
CCOC(=O)c1c(C)nc2sc(C(=O)Nc3ccc(OC)cc3)c(N)c2c1-c1ccc(OC)cc1 | ? | -12.8% | ? | ? | ?
Cc1ccc(NC(=O)COc2ccccc2C(N)=O)cc1S(=O)(=O)N1CCCCCC1 | / | 25.1µM* | / | / | /
COCCN(C(=O)COC(=O)/C=C/c1ccc(SC)cc1)c1c(N)n(Cc2ccccc2)c(=O)[nH]c1=O | -1.0% | -5.5% | -16.8% | -7.3% | -0.2%
